The record followed here is PubChem BioAssay (Tox21).

Molecules are shown by their SMILES. Records with an inconclusive call do not appear. The source made the active and inactive calls. Unless noted, the call rests on the fitted dose curve; in most records, active means well fitted curve in the direction sought with a large enough effect in the repeat runs; inconclusive means weak or mixed curves; inactive means no such curve, though single readings can be large; an effect the other way counts as inactive or inconclusive.

Experiment [1] in a line: qHTS assay to test for compound auto fluorescence at 535 nm (green) in HEK293 cells (AID 720680). (In general: qHTS replaces the single test concentration by a dilution series.)
Experiment [2] in a line: qHTS assay to test for compound auto fluorescence at 460 nm (blue) in HEK293 cell free culture (AID 720681). Put shortly:
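Test compounds were pinned into cell-free culture medium (DMEM with 10% FBS) and fluorescence was read directly at Ex/Em 405/460 nm. Signals were expressed as fluorescence equivalents of triamterene, with DMSO vehicle as control.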

The nature of experiment [3]: qHTS assay to test for compound auto fluorescence at 535 nm (green) in HEK293 cell free culture (AID 720682). The method, boiled down:
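Fluorescein serves as the green reference fluorophore; each compound's intrinsic emission at 535 nm (excitation 485 nm) is reported as an equivalent amount of that dye, measured in serum-containing DMEM without cells.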

The nature of experiment [4]: qHTS assay to test for compound auto fluorescence at 590 nm (red) in HEK293 cell free culture (AID 720683). The method, boiled down:
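Tox21 10K library compounds were pinned into cell-free DMEM with 10% FBS and fluorescence was read at excitation 540 nm. Activity is expressed as Rose Bengal sodium equivalency.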

Experiment [5] in a line: qHTS assay to test for compound auto fluorescence at 590 nm (red) in HepG2 cell free culture (AID 720684). Put shortly:
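Ex 540 / Em 590 nm read of compound in cell-free MEM (10% FBS). Rose Bengal sodium reference.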

The nature of experiment [6]: qHTS assay to test for compound auto fluorescence at 460 nm (blue) in HepG2 cell free culture (AID 720685). Put shortly: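 Cell-free plates of MEM plus 10% FBS received 23 nL compound or DMSO vehicle; blue-channel (405/460 nm) intensity scored against triamterene as reference fluorophore.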
A short description of experiment [7]: qHTS assay to test for compound auto fluorescence at 535 nm (green) in HepG2 cell free culture (AID 720686).
Experiment [8] is described as follows: qHTS assay to test for compound auto fluorescence at 460 nm (blue) in HepG2 cells (AID 720687). Put shortly:
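Cells (2,000/well in MEM with 10% FBS) attached overnight at 37 C, then were exposed to compound or DMSO for 1 hr at 37 C, 5% CO2. Fluorescence read at Ex/Em 405/460 nm, expressed as triamterene-equivalent signal.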

Experiment [9] has as its target Glucocorticoid receptor (Homo sapiens) (UniProt P04150). Put plainly: qHTS assay to identify small molecule agonists of the glucocorticoid receptor (GR) signaling pathway (AID 720691; active means well fitted activation curve with a large enough effect in the signal ratio in the repeat runs, not every such curve was filed as active; the % refers to the signal ratio). As to conditions: GR-bla HeLa, beta-lactamase reporter ratio, 18 h; activation: at 62.4 µM (top of the series). The method, boiled down: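 Agonist-mode qHTS in HeLa cells stably expressing a glucocorticoid-response-element beta-lactamase reporter. Fluorescence intensity read with FRET substrate (2 h, room temperature) after 18 h compound treatment at 37 C.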

Experiment [10] has the same target. Description: qHTS assay to identify small molecule antagonists of the glucocorticoid receptor (GR) signaling pathway (AID 720692; active means well fitted inhibition curve with a large enough effect in the signal ratio in the repeat runs, not every such curve was filed as active; the % refers to the signal ratio; further: potency means the concentration at half of the fitted maximal effect). Put shortly:
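Inhibition of dexamethasone-driven (5 nM final) beta-lactamase expression was measured in GRE-reporter HeLa cells over 18 h at 37C. Fluorescence was read after 2 h with the B/G FRET substrate at room temperature.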

Experiment [11] is described as follows: qHTS assay to identify small molecule antagonists of the glucocorticoid receptor (GR) signaling pathway - cell viability counter screen (AID 720693). Further: nearly all actives have a fitted effect of over 55% in size.
Experiment [12] can be described thus: qHTS assay for identifying genotoxic compounds that show differential cytotoxicity against isogenic chicken DT40 cell lines with known DNA damage response pathways - wild type cell line (AID 743012). Further: nearly all actives have a fitted effect of over 60% in size. Further: potency means the concentration at half of the fitted maximal effect. Put shortly:
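Viability by ATP luminescence (CellTiter-Glo, 30 min RT) after 40 h compound treatment at 37 C/5% CO2, using 300 parental DNA repair-proficient DT40 cells per well.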

A short description of experiment [13]: qHTS assay for identifying genotoxic compounds that show differential cytotoxicity against isogenic chicken DT40 cell lines with known DNA damage response pathways - Rev3 mutant cell line (AID 743014). Further: nearly all actives have a fitted effect of over 55% in size.
A short description of experiment [14]: qHTS assay for identifying genotoxic compounds that show differential cytotoxicity against isogenic chicken DT40 cell lines with known DNA damage response pathways - Rad54/Ku70 mutant cell line (AID 743015). Further: nearly all actives have a fitted effect of over 60% in size. Further: potency means the concentration at half of the fitted maximal effect.
Experiment [15] can be described thus: qHTS assay to identify small molecule antagonists of the androgen receptor (AR) signaling pathway - cell viability counter screen (AID 743033; further: nearly all actives have a fitted effect of over 45% in size).
Experiment [16] can be described thus: qHTS assay to identify small molecule antagonists of the androgen receptor (AR) signaling pathway using the MDA cell line - cell viability counter screen (AID 743041; further: nearly all actives have a fitted effect of over 45% in size). Put shortly: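 In this qHTS counter assay, fluorescence intensity after CellTiter-Fluor addition indicated viability of MDA-kb2 AR-luc cells given compounds and R1881 for 16 h at 37C.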
Experiment [17] addresses Androgen receptor (Homo sapiens) (UniProt P10275). Put plainly: qHTS assay to identify small molecule agonists of the androgen receptor (AR) signaling pathway (AID 743036; active means well fitted activation curve with a large enough effect in the signal ratio in the repeat runs, with a control signal flat, not every such curve was filed as active; the % refers to the signal ratio). The method, boiled down: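 Fluorescence from a beta-lactamase FRET substrate served as read-out in AR-UAS-bla GripTite HEK293 cells. Cells were treated with DMSO-dissolved compounds for 16 h at 37C, then with LiveBLAzer B/G substrate for 2 h at room temperature.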

The target is the same in experiment [18]. Put plainly: qHTS assay to identify small molecule agonists of the androgen receptor (AR) signaling pathway using the MDA cell line (AID 743040; further: nearly all actives have a fitted effect of over 20% in size). The method, boiled down: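 Cell-based luciferase reporter: MDA-kb2, MMTV promoter (AR + GR response elements). 16 h compound exposure at 37C; ONE-Glo, 30 min RT, luminescence.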
Experiment [19] shares this target. Put plainly: qHTS assay to identify small molecule antagonists of the androgen receptor (AR) signaling pathway using the MDA cell line (AID 743042; further: nearly all actives have a fitted effect of over 55% in size). Put shortly: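 MDA-kb2 cells (human breast carcinoma, stably carrying an MMTV-luciferase reporter responsive to AR and GR) were plated at 3,000 cells/well and preincubated 5 hr at 37C, then given compound plus R1881 agonist for 16 h. ONE-Glo luminescence was read.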

Experiment [20] shares this target. Put plainly: qHTS assay to identify small molecule antagonists of the androgen receptor (AR) signaling pathway (AID 743035; active means well fitted inhibition curve with a large enough effect in the signal ratio in the repeat runs, not every such curve was filed as active; the % refers to the signal ratio). The method, boiled down:
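Antagonist mode: AR-bla HEK293 cells co-treated with test compounds and agonist R1881 for 16 h at 37C, 5% CO2. Beta-lactamase activity read as FRET fluorescence after 2 h room-temperature substrate loading.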

Chain of Glucocorticoid receptor (Homo sapiens) (P04150 whole entry, looked up): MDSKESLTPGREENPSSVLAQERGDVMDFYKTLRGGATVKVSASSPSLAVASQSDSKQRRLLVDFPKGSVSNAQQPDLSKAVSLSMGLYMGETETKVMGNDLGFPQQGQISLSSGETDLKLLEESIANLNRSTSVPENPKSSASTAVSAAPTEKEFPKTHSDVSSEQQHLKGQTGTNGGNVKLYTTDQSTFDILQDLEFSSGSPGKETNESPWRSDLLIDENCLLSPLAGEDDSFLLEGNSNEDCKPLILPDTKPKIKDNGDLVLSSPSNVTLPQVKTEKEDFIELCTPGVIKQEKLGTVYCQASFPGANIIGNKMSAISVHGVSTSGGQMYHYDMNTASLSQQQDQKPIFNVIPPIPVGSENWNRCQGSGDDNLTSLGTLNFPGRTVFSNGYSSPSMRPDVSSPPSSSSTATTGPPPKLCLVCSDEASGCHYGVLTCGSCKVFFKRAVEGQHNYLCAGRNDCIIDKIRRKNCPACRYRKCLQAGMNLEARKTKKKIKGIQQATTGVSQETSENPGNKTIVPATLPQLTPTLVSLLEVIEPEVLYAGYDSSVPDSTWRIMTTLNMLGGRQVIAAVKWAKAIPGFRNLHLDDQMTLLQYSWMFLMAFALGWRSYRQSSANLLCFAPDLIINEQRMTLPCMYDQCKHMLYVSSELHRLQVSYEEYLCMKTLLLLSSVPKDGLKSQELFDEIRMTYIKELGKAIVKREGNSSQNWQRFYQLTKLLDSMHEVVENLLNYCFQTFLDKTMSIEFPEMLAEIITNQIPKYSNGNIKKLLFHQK
Chain of Androgen receptor (Homo sapiens) (P10275 whole entry, looked up): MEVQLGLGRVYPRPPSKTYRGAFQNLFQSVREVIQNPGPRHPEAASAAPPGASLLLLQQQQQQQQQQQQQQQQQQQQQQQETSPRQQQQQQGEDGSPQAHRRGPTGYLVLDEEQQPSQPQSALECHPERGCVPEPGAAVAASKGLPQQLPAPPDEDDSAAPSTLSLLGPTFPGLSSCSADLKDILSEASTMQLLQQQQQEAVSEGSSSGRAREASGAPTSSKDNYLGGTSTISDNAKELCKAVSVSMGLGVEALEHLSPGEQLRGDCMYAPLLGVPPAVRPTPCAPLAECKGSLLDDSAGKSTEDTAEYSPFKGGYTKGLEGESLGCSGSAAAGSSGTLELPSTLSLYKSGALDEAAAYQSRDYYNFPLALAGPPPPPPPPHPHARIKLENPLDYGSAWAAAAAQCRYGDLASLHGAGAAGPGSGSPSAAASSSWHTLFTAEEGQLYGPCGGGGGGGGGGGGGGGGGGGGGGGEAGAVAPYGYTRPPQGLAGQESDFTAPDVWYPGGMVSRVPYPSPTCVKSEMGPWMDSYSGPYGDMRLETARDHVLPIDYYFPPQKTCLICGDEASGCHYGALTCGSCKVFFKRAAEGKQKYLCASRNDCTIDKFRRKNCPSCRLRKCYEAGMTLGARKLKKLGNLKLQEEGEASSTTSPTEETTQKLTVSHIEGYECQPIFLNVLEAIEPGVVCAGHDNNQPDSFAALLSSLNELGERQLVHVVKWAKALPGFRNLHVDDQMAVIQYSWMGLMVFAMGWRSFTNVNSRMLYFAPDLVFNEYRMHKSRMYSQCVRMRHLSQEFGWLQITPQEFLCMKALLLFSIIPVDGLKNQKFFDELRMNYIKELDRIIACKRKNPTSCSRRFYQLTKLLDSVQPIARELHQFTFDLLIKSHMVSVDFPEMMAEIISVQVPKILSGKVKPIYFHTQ

Take `NC(=O)OCC(O)COc1ccc(Cl)cc1` (stereo not drawn): the Potency entry in experiment [1], in experiment [2], in [3], in experiment [4], in experiment [5] and in [7] was “inactive” throughout. Moreover, the Potency result in experiment [9], in experiment [10], in experiment [11], in experiment [12], in [13] and in experiment [14] was “inactive” in each case. For the same compound, the Potency result in experiment [15] and in experiment [16] was “inactive” in each case. In addition, the outcome in experiment [6] and in [8] was inactive.
In the case of `CCCCCCCCCCCCCCCC(=O)OCCC1CCN(CCCN2c3ccccc3Sc3ccc(S(=O)(=O)N(C)C)cc32)CC1`, the Potency entry in experiment [1], in [2], in experiment [3], in experiment [4], in experiment [5] and in experiment [7] was “inactive” throughout. The Potency entry in experiment [9], in [10], in experiment [11], in experiment [12], in experiment [14] and in experiment [15] was “inactive” throughout. Besides, in [16], the Potency result was “inactive”. In addition, the call in experiment [6] and in [8] was inactive.
For `CCCCC(=O)O[C@H]1CC[C@H]2[C@@H]3CCc4cc(O)ccc4[C@H]3CC[C@]12C`, the Potency result in experiment [1], in [2], in [3], in experiment [4], in experiment [5] and in experiment [7] was “inactive” each time. Also, the Potency result in experiment [9], in experiment [11], in [15] and in experiment [16] was “inactive” in each case. Moreover, the result in [6] and in experiment [8] was inactive. For the same compound, the results for the Potency in experiment [10], in experiment [12] and in experiment [14] were 9.52 µM (active), 18.8 µM (active) and 16.8 µM (active), respectively.
For the compound `CCOC(=O)c1c[nH]c2cc(OCC(C)C)c(OCC(C)C)cc2c1=O`, the Potency entry in experiment [1], in [2], in experiment [3], in experiment [4], in experiment [5] and in [7] was “inactive” each time. For the same compound, the Potency entry in [9], in [10], in experiment [11], in [12], in [14] and in [15] was “inactive” throughout. Further, the Potency result in experiment [17], in experiment [18], in [16] and in [19] was “inactive” throughout. Besides, the outcome in experiment [6] and in experiment [8] was inactive.
As for `CCCCC/C=C\CCC(=O)N[C@H]1[C@H](Oc2c3cc4cc2Oc2ccc(cc2Cl)[C@@H](O[C@@H]2O[C@H](CO)[C@@H](O)[C@H](O)[C@H]2NC(C)=O)[C@@H]2NC(=O)[C@H](NC(=O)[C@@H]4NC(=O)[C@H]4NC(=O)[C@@H](Cc5ccc(c(Cl)c5)O3)NC(=O)[C@H](N)c3ccc(O)c(c3)Oc3cc(O)cc4c3)c3ccc(O)c(c3)-c3c(O[C@H]4O[C@H](CO)[C@@H](O)[C@H](O)[C@@H]4O)cc(O)cc3[C@@H](C(=O)O)NC2=O)O[C@H](CO)[C@@H](O)[C@@H]1O`, the Potency result in [1], in experiment [2], in [3], in experiment [4], in experiment [5] and in experiment [7] was “inactive” throughout. Also, the Potency result in experiment [9], in experiment [10], in [11], in experiment [12], in experiment [14] and in experiment [15] was “inactive” in each case. The Potency result in experiment [16] was “inactive”. The outcome in experiment [6] and in experiment [8] was inactive.
Turning to `C[N+]1(C)CCN(CC(O)(c2ccccc2)C2CCCCC2)CC1` (stereo not drawn), the Potency result in experiment [1], in experiment [2], in experiment [3], in experiment [4], in experiment [5] and in [7] was “inactive” throughout. In addition, the Potency entry in [9], in experiment [10], in experiment [11], in experiment [12], in experiment [14] and in experiment [15] was “inactive” throughout. Also, the Potency entry in experiment [20], in experiment [17], in [18], in [16] and in experiment [19] was “inactive” throughout. For the same compound, the result in experiment [6] and in [8] was inactive.
As for `CCCC1C(=O)N2C(N(C)C)=Nc3ccc(C)cc3N2C1=O` (stereo not drawn), the Potency result in experiment [1], in experiment [2], in [3], in experiment [4], in experiment [5] and in [7] was “inactive” throughout. Also, the Potency result in experiment [9], in experiment [10], in experiment [11], in experiment [12], in experiment [14] and in experiment [15] was “inactive” throughout. In addition, in [16], the Potency entry is “inactive”. The call in [6] and in [8] was inactive.
